Cycloheximide cs: affects cycloheximide protein synthesis inhibition readout, counter-screen. cell reporter, cycloheximide protein synthesis inhibition counterscreen. max response, %. 300,000 tested, 12% active. AID 2314; in the data active = max response mostly above about 13%, no sharp cut-off; inactive = mostly below about 14%; also: read at 38.3 µM for the half of the compounds with a filed dose; 0% is about no effect
FBPA Giardia inh: inhibitors of Giardia lamblia fructose-1,6-bisphosphate aldolase; A8B2U2; purified Giardia FBPA; Potency, µM (titrated, usually from 59.6 µM), for the others: at the top dose activity, negative = inhibition, actives largely listed as inhibitors; 290,000 tested, 0.71% active; AID 2451; also: potency is read from the fitted curve at half-maximal effect; % is scaled to controls: 0 for no effect and ±100 for the full control effect; nearly all actives have a fitted effect of over 55% in size
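40 nM FBPA preincubated 10 min at RT with compound (up to 57.5 uM final), then substrate plus GAPDH/TPI/NAD/arsenate coupling and diaphorase/resazurin added. Fluorescence read after 20 min at RT, 525/598 nm.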
Shiga inhibitor: inhibitors of Shiga toxin in Vero cells. Vero cells, Shiga toxin protein synthesis inhibition reporter. inhibition, % at 38.7 µM. 290,000 tested, 9.2% active; in the data active = inhibition mostly above about 28%, no sharp cut-off; inactive = mostly below about 43%; also: 0% is about no effect
NS1 inh: influenza NS1 inhibition | Potency, µM (highest dose often 46.1 µM), without a hit: at the top dose activity, positive = more growth | 270,000 tested, 0.4% active | AID 2326; calls by dose curve; also: potency is read from the fitted curve at half-maximal effect; actives are rising curves; nearly all actives have a fitted effect of over 50% in size
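Growth recovery, yeast-based: influenza A NS1 expressed in S. cerevisiae causes slow growth, and suppressors are detected by OD600. The parent strain without NS1 is used as positive control.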
LmPK inhibitor: inhibitors of Leishmania mexicana pyruvate kinase; Q27686; purified LmPK, Kinase-Glo ATP luminescence, 1 h; Potency, µM (doses to about 57.5 µM), without a hit: at the top dose activity change, negative = inhibition, actives largely listed as inhibitors; 290,000 tested, 0.37% active; AID 1721; also: potency is read from the fitted curve at half-maximal effect; % is scaled to controls: 0 for no effect and ±100 for the full control effect
Target sequence (Q27686 whole entry, looked up): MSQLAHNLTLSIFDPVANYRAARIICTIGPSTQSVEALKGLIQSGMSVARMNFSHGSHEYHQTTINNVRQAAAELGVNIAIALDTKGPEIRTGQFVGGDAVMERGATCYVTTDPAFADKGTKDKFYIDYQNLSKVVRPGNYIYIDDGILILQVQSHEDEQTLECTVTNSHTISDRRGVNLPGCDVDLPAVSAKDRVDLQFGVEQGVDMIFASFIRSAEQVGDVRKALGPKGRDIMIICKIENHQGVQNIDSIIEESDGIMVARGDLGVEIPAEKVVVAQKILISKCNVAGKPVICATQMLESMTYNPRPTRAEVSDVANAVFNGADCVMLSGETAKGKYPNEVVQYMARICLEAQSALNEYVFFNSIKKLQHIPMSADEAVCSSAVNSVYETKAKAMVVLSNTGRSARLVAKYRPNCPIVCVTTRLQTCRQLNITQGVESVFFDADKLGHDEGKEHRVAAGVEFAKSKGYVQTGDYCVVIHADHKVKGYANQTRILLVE
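Purified LmPK (0.1 nM) converted ADP (0.1 mM) to ATP with PEP (0.5 mM) in imidazole buffer pH 7.2 with KCl and MgCl2, 1 h at room temperature. ATP was read by Kinase-Glo luminescence; data normalized to uninhibited and no-enzyme controls.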
* hit, by the source's call; u = inconclusive; x = no result given; [ ] = remark or other dose. An excerpt weighted towards active compounds, which were near 14% of everything screened. Unless noted, calls follow the shape of the dose curve; as a rule, active = well fitted curve in the direction sought with a large enough effect; inconclusive = small, poorly fitted or top-dose-only effect, or another doubt; inactive = no such curve, though single readings can be large; an effect the other way counts as inactive or inconclusive.

SMILES	Cycloheximide cs	FBPA Giardia inh	Shiga inhibitor	NS1 inh	LmPK inhibitor
CC(/C=N/Nc1nnc2c(n1)[nH]c1ccccc12)=C\c1ccco1	32*	-18%	65	11%	-4%
O=C(NNC(=S)Nc1ccccc1Cl)c1ccccc1Br	49*	-7%	74*	9%	-5%
CCN(CC(=O)Nc1c(F)cccc1F)C(=O)/C=C/c1cn(Cc2ccccc2)nc1-c1cccnc1	8	x	-21	5%	-7%
Cc1ccc2c(c1)N(CC(=O)NCC(C)c1ccccc1)C(=O)c1cccnc1O2 (stereo not given)	-2	9%	9	u	4%
O=C(/C=C\c1ccc2c(c1)OCO2)c1ccc(F)cc1	x	-1%[12.9 µM]	x	x	x
O=C1c2ccccc2C(=O)N1CCOc1ccccc1Br	42*	x	73*	-16%	-2%
COC(=O)C1=C(C(=O)OC)[C@@H]2N(C)c3ccc(OC)cc3[C@@]23C[C@@H](C(=O)OC)N(C(C)=O)C3=N1	x	1%[12.9 µM]	x	x	1%[11.5 µM]
OCCN1CC(O)C(O)C(O)C1CO (stereo not given)	x	11%	x	x	x
O=C(NC(=S)NCCSc1ccccc1)c1cccnc1	27*	0%	37*	-5%	2%
COCCNC(=O)c1ccc(CS(=O)(=O)c2ccccc2C)o1	-1	-7%	-14	2%	-4%
O=C(c1ccccc1)c1ccc(OCCO)cc1	16	3%	38*	2%	6%
Cc1sc2ncn(/N=C/c3ccco3)c(=O)c2c1C	39*	-4%	54*	-3%	-3%
Cc1ccc2nc(N3CCC(C(=O)N4CCC5(CC4)OCCO5)CC3)sc2c1	40*	1%	79*	-23%	-6%
O=C(N/N=C/c1ccncc1)c1ccc(NC(=O)c2ccc(Cl)cc2)cc1	-2	-6%	18	x	5%
CS(=O)(=O)n1nc(-c2ccccc2)nc1N	-1	5%	-10	7%	-2%
CCCc1c(O)c2ccccc2[nH]c1=O	-2	-10%	4	2%	-6%
CCc1ccc2[nH]c(C(=O)Nc3ccc(C)c(F)c3)cc2c1	17*	-4%	39*	-6%	9%
CC(=O)Nc1ccn(-c2ccccc2)n1	31*	0%	52*	2%	1%
CCOC(=O)c1sc(Nc2cccc(Cl)c2)nc1C	51*	-14%	70*	-5%	3%
C[C@@H](C(=O)Nc1ccc2ccccc2c1)[C@H]1C[C@]1(C)[C@H](N)c1ccccc1	0	-7%	0	x	x
CCCCOC(=O)c1ccc(NC(=O)/C=C/c2cccs2)cc1	41*	2%	53*	-56%	0%
Cc1cnc(CNc2nc(-c3ccccc3Cl)nc3ccccc23)cn1	x	-4%	x	x	x
CCOC(=O)c1ccc(NC(=O)C2C3CCC(C3)C2C(=O)O)cc1 (stereo not given)	20	20%	28	-4%	10%
CC(=O)c1sc(N)c(C(=O)OC(C)C)c1C	19*	-1%	24	-15%	-1%
CC(Sc1nc2ccccc2s1)C(=O)Nc1ccc2c(c1)OCO2 (stereo not given)	10	-9%	13	8%	0%
SMILES	Cycloheximide cs	FBPA Giardia inh	Shiga inhibitor	NS1 inh	LmPK inhibitor
CCOC(=O)c1sc(NC(=O)Cc2ccc(F)cc2)nc1C	29*	-3%	46	x	9%
CSc1nsc(SCC(=O)Nc2ccccc2C(=O)O)n1	19*	x	44*	7%	-1%
COC(=O)C1(Cc2cc(-c3ccccc3)no2)CCN(C(=O)OC(C)(C)C)CC1	27*	-5%	40*	-24%	1%
O=C(NCc1ccccn1)Nc1cccc(Cl)c1Cl	59*	x	35	2%	-9%
Cc1nnc(-c2ccco2)c2cn(-c3cccc(Br)c3)nc12	44*	2%	18	-2%	-1%
Cn1cc(/C=C(\C#N)C(=O)Nc2ncc(Cc3cccc(Cl)c3)s2)c2ccccc21	5	7%	-4	-9%	1%
CC(C)CC(=O)Nc1cccc(-c2nc3ccccc3o2)c1	22*	-1%	62*	-20%	4%
CC(C)(C)NC(=O)COC(=O)/C=C/c1ccc(F)cc1	24*	-3%	43	1%	8%
COc1ccc(OCC(=O)Nc2ccccc2OC(F)F)cc1	9.6*	4%	8	-35%	2%
O=C1CSC(=S)N1/N=C/c1ccc2c(c1)OCCO2	35*	-7%	57*	0%	-5%
NS(=O)(=O)c1ccc(Sc2ccc3c(c2)CCC3)nc1	-4	-2%	-13	-19%	5%
CCCc1cc(C(=O)Nc2ccccc2SC)no1	62*	0%	88*	-41%	-13%
CC(C)CN1CCC(Oc2cccc(C(=O)NCCc3ccccc3)c2)CC1	27*	2%	60*	7%	-1%
CC(C)C[C@H](N)CSSC[C@@H](N)CC(C)C	x	-1%	x	-7%	x
Cc1cc([N+](=O)[O-])ccc1NC(=S)NC1CCCC1	-4	x	-14	9%	-5%
COC(=O)N/N=C(\CCC(=O)O)c1cccs1	15*	8%	14	1%	3%
O=C(NCCCN1CCOCC1)c1cccc(S(=O)(=O)Nc2ccccc2Cl)c1	-1	x	-23	6%	-4%
CCCCNC(=O)C(c1ccc(OCC(=O)OC)c(C(=O)OC)c1)N(CCC1=CCCCC1)C(=O)CCCCCN1C(=O)NC(c2ccc(-c3ccccc3)cc2)C(C(=O)OCc2ccccc2)=C1C (stereo not given)	x	6%	x	x	x
O=C(NCc1nnc(SCC(=O)N2CCc3ccccc32)o1)c1ccco1	-7	1%	-20	x	-2%[11.5 µM]
CCCCCC(=O)CC[C@@H]1[C@@H](C/C=C\CCCC(=O)O)[C@@H](O)C[C@H]1O	x	1%	x	x	x
CCc1ccc(CN2CCCC(C(=O)Nc3ccccc3-c3ccc(OC)cc3)C2)o1 (stereo not given)	-2	x	-10	-9%	6%
CCOC(=O)C1(Cc2ccccc2C)CCCN(C(=O)c2ccccn2)C1 (stereo not given)	40*	-3%	71*	2%	0%
Cc1ccc(C(=O)CNc2ccc(Br)cc2)cc1	10	2%	44*	-14%	0%
CNS(=O)(=O)c1cccc(C(=O)OCc2csc(-c3ccccc3)n2)c1	33*	-8%	63*	7%	9%
Cc1cccc2c1cnn2C(=O)CCC(=O)N1CCC(C)CC1	7	13%	12	-30%	-11%
O=C(O)c1cccc(Nc2ccnc(Nc3cccc(C(=O)O)c3)n2)c1	29*	-17%	79*	4%	-1%
Cc1cccc(-c2cnn(-c3ccccc3)c2N)c1	44*	-5%	101*	-34%	-8%
CCc1nnc(NC(=O)CSCc2cc(=O)n3ccsc3n2)s1	-1	x	1	9%	8%
Cc1ccc(-n2ncc3c2CCCC3NC(=O)CCc2c(C)noc2C)cc1C (stereo not given)	12	2%	-3	4%	5%
